L major viab: Leishmania major promastigote growth inhibition, primary screen. Leishmania major promastigotes, resazurin fluorescence viability. inhibition, % at 10 µM. 200,000 tested, 9% active. AID 1063, 2008; in the data active = inhibition above about 50%;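 also: promastigotes grown with compound for 44 hours at 28 °C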
INS promoter inh: inhibitors of insulin promoter-driven GFP, primary screen, imaging, TRM-6 cells (human fetal islet line), eGFP reporter, cell count. reporter expression induced with tamoxifen. inhibition, % at 2 µM. 130,000 tested, 0.9% active. AID 1273, 2008;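 active = inhibition above the mean plus 3 SD, with well images judged a real hit on visual review, cut at about 60% in these data, passing the limit was not always enough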
WT yeast gro inh: growth inhibition of WT strain, primary screen, mitochondrial fusion inhibitor project, WT and mutant strains, chemical genetic; 190,000 tested, 2.1% active; mitochondrial fusion phenotypic screen; inhibition, % at 10 µM; in the data active = inhibition above about 58%; tested in S. cerevisiae
ROMK mod: ROMK potassium channel modulators, primary screen, cell-based, thallium flux, MLSMR library; ATP-sensitive inward rectifier potassium channel 1 (Homo sapiens), P48048; Tet-inducible ROMK, thallium flux fluorescence; actives lie on both sides; B-score at 10 µM; 130,000 tested, 2% active; AID 1918, 2009;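 active = signal ratio slope over the read window, or its plate-corrected B-score, at least 3 SD from the plate mean, either direction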;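 also: B-score of the F/F0 ratio slope over 7 to 12 s after thallium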
Target sequence (P48048 whole entry, looked up): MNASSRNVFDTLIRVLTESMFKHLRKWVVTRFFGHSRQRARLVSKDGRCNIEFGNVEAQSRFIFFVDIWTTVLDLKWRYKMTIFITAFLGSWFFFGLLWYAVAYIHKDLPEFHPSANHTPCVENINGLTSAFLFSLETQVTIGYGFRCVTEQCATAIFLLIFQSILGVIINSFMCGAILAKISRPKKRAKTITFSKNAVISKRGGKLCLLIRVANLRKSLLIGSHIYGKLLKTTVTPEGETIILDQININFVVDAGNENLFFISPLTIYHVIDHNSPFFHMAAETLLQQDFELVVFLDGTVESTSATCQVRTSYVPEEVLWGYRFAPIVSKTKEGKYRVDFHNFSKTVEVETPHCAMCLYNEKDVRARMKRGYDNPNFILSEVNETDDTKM
Cl transport mod: KCC2 cotransporter modulators, thallium flux, primary screen, cell-based, HEK293 KCC2, FluoZin-2 fluorescence, MLSMR; Solute carrier family 12 member 5 (Homo sapiens), Q9H2X9; KCC2 cells, thallium flux FluoZin-2 fluorescence; B-score of Tl+ flux slope (higher = more flux/activation; lower = inhibition) at 10 µM; 190,000 tested, 2.2% active;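 active = thallium flux slope and its plate-corrected score both differing from the plate sample mean at a set confidence after two filtering rounds, in either direction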;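 also: slope of fluorescence scaled to starting intensity during 10 to 20 s after thallium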
Insulin prom up: insulin promoter activators in MIN6 cells, imaging, high-content screening, mouse beta cells; MIN6 insulin promoter-GFP reporter; active compounds read high; z-score at 5 µM; 190,000 tested, 0.3% active; AID 1625, 2009;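 active = z-score above 3 at 5 µM with at least 500 cells counted in the well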
Large screens that a line does not name were inactive. A selection: hits, their analogues and other compounds. The true share with any hit is near 12%.

COc1nnc(-c2ccc(N3CCCCC3)c(NC(=O)C3CCCCC3)c2)c2ccccc12	L major viab 54.3, Insulin prom up inconclusive
O=C(CNC(=O)C1COc2ccccc2O1)N/N=C/c1ccc(O)cc1O (centres undefined)	L major viab 98
COc1cc(CNCCc2c[nH]c3ccccc23)ccc1OCc1ccccc1F	L major viab 98 (no result: INS promoter inh, ROMK mod, Cl transport mod)
Cc1nc2ncnn2c(N2CCN(C(c3ccccc3)c3ccccc3)CC2)c1C	L major viab 68 (no result: Cl transport mod)
C/C(=N\NC(N)=S)C12CC3CC(CC(C3)C1)C2	L major viab 100.5 (no result: ROMK mod, Insulin prom up)
CCOC(=O)N1CCC(NC(=O)c2cc(C(=O)Nc3ccc(OC)c(OC)c3)ccc2CO)CC1	Insulin prom up 3.42 (no result: INS promoter inh)
CSCCC(NC(=O)c1cc([N+](=O)[O-])ccc1Cl)C(=O)O (centres undefined)	none (no result: INS promoter inh, ROMK mod)
Cc1cc(-c2cn3ccccc3n2)c(C)n1-c1ccccc1	none
N=c1c2c(-c3ccccc3)c(-c3ccccc3)n(Cc3ccco3)c2ncn1Cc1ccco1	L major viab 100.2 (no result: ROMK mod)
CCOC(=O)c1cc(C(=O)Nc2cccc(C)c2)nn1C	none (no result: ROMK mod, Insulin prom up)
COc1cccc(NC(=O)N(CCCN2CCOCC2)C(C)c2cc3ccccc3o2)c1 (centres undefined)	L major viab 99 (no result: WT yeast gro inh, Insulin prom up)
N#CCCS(=O)(=O)c1nnnn1-c1ccccc1	ROMK mod -4.7 (no result: WT yeast gro inh, Cl transport mod)
CC(Sc1nc(-c2ccc(F)cc2)cs1)C(=O)Nc1ccc(Cl)cn1 (centres undefined)	L major viab 61.1
Cc1oc(-c2cccc(C(F)(F)F)c2)nc1CN1CCOCC1	none
CCCCCCC1(C)NC(=S)N(c2ccccc2)N1 (centres undefined)	L major viab 51
CC(OC(=O)CCc1nc2ccccc2c(=O)[nH]1)C(=O)NC1CCCC1 (centres undefined)	none (no result: INS promoter inh, ROMK mod)
CCN(CC)S(=O)(=O)c1cccc(-c2n[nH]c(=S)n2CC(C)C)c1	none (no result: INS promoter inh)
CC(C)(C)OC(=O)N1CCC(c2c(C(=O)O)cnn2-c2ccc(Cl)cc2)CC1	none (no result: ROMK mod)
CC(=C\c1ccccc1)/C=C1/SC(=S)N(CCC(=O)Nc2ccccn2)C1=O	none
CC1(C)CC(=O)C/C(=N/NC(=O)c2ccc(-c3ccccc3)cc2)C1	Cl transport mod -4.7 (no result: INS promoter inh)
Cc1ccc([N+](=O)[O-])cc1-c1ccc2cccc(C)c2n1	none (no result: ROMK mod, Insulin prom up)
COc1ccc(NC(=S)NCCN2CCOCC2)c(OC)c1	none (no result: WT yeast gro inh, ROMK mod, Insulin prom up)
C=CCSc1nc2ccccc2n1C(=O)/C=C/c1ccc(OC)c(OC)c1	L major viab 71 (no result: WT yeast gro inh, ROMK mod, Insulin prom up)
CCOCCn1c(CN2CCC(C)CC2)nc2c1c(=O)n(C)c(=O)n2C	none
CC(=O)c1ccc(OCC(O)CN2CCN(Cc3ccccc3)CC2)cc1 (centres undefined)	L major viab 94 (no result: INS promoter inh, ROMK mod, Cl transport mod)
CC1CCc2c(C(=O)N3CCN(S(=O)(=O)c4cccs4)CC3)csc2C1 (centres undefined)	none (no result: INS promoter inh, ROMK mod, Cl transport mod)
NS(=O)(=O)c1ccc(N2N=C(c3ccccc3)CC2c2ccc(F)cc2)cc1 (centres undefined)	L major viab 98, WT yeast gro inh 71 (no result: ROMK mod)
COc1ccc(CCNC(=O)CCC(=O)Nc2ccc3nc(N4CCN(C)CC4)cc(C)c3c2)cc1OC	none (no result: INS promoter inh)
Cc1cccc(C)c1NC(=O)CSC(=S)N1CCCC1	none (no result: INS promoter inh)
CCCCc1ncc(CN2CCC(CC3CCCCO3)(C(=O)OCC)CC2)[nH]1 (centres undefined)	none (no result: INS promoter inh, ROMK mod)
Cc1cccc(NC(=O)/C(=C\c2ccc([N+](=O)[O-])o2)NC(=O)c2ccc(Cl)cc2)c1	none
O=C1C(Cl)=C(N2CCCCC2)C(=O)N1c1ccccc1	none (no result: ROMK mod)
CC(C)(C)c1ccc(-c2n[nH]c(=S)n2C2CCCC2)cc1	WT yeast gro inh 72 (no result: Cl transport mod)
CCN(CC)C(=O)CC(c1ccc(F)cc1)c1ccc(OC)cc1 (centres undefined)	none (no result: INS promoter inh, ROMK mod)
COc1ccccc1NC(=S)NNC(=O)c1c(Cl)c(C)nn1C	WT yeast gro inh 65.2 (no result: INS promoter inh)
CCOC(=O)C1(CCOc2ccccc2)CCN(Cc2ccc(NC(C)=O)cc2)CC1	L major viab 86.7 (no result: INS promoter inh)
CCCCC(=O)NC(c1cccc([N+](=O)[O-])c1)c1c(OC(C)=O)ccc2ccccc12 (centres undefined)	L major viab 89
CC(C)(C)c1cc(OC(=O)c2ccccc2F)ccc1O	WT yeast gro inh 71.9 (no result: INS promoter inh, ROMK mod, Cl transport mod)
COC(=O)c1ccc(-n2c(C)cc(C(=O)CSc3cccc[n+]3[O-])c2C)cc1	L major viab 98
CCOc1ccc(CC(=O)Nc2cccc(-c3ccc4nnc(C)n4n3)c2)cc1	none (no result: INS promoter inh)
N#Cc1nc(COc2ccccc2)oc1NCCN1CCOCC1	none (no result: ROMK mod)
CCOc1ccccc1N1CCN(C(=S)NC(=O)C23CC4CC(CC(C4)C2)C3)CC1	WT yeast gro inh 58.7, Cl transport mod 4.75 (no result: INS promoter inh, ROMK mod)
COc1ccc(OC)c(S(=O)(=O)N2CCC(C(=O)Nc3cccc(C)c3)CC2)c1	L major viab 100 (no result: Insulin prom up)
O=C(Nc1cccc(S(=O)(=O)N2CCOCC2)c1)c1cn(-c2ccccc2)nc1-c1ccccc1	none
CCOC(=O)c1ccc(NC(=S)Nc2cccc(C)n2)cc1	L major viab 56.8
Fc1ccccc1N=C1NN=C(c2ccccc2)CS1	none (no result: INS promoter inh)
COc1ccccc1C(=O)Nc1cc(Cl)ccc1O	none (no result: INS promoter inh, ROMK mod)
N#CCCN(Cc1cccnc1)C(=S)Nc1ccccc1Cl	none
Cc1ccc(C2=NNC3(CCOC(C)(C)C3)S2)cc1 (centres undefined)	ROMK mod 2.51, Cl transport mod 25.1 (no result: INS promoter inh)
CCn1c(C(=O)N2CCC(C(=O)NCc3ccc4c(c3)OCO4)CC2)cc2sccc21	none (no result: INS promoter inh, ROMK mod, Insulin prom up)
O=C(Cc1ccc([N+](=O)[O-])cc1)NCc1ccccn1	none
C/C(NCCCn1ccnc1)=C(\C#N)C(N)=O	none
Cc1nc2ncccn2c1-c1csc(Nc2ccccc2)n1	none
O=C(CN1CCCC1)Nc1ccc(Cl)cc1C(F)(F)F	none (no result: INS promoter inh)
CC(C)CC(c1nnnn1C1CCCCC1)N1CCN(c2ncccn2)CC1 (centres undefined)	L major viab 63 (no result: INS promoter inh, Insulin prom up)
CN(C)c1ccc(C2CC(c3ccccc3)=Nc3nc(-c4ccccc4)cn32)cc1 (centres undefined)	L major viab 90.9 (no result: ROMK mod)
C/C(=N\N=C(/N)SC1CC(=O)N(c2ccccc2)C1=O)c1cccs1 (centres undefined)	none (no result: INS promoter inh, ROMK mod)
Cc1ccc2c(c1)Oc1ccc([N+](=O)[O-])cc1C(=O)N2	none
CC[n+]1c(/C=C/Nc2ccccc2)oc2ccc(OC)cc21	none
COc1ccc(C(C(=O)NC2CCCC2)N(C(=O)c2snc(-c3ccc(F)cc3)c2N)c2ccccc2)cc1 (centres undefined)	none

Screening data deposited in PubChem BioAssay by several laboratories.
